Our source for the activation, outcome and potentiation, percent of control values is PubChem BioAssay.

For some assays here: Potency and affinity values are given separately. The source made the active and inactive calls.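 Rule for the calls, unless noted: active = hit in primary screen, with calcium signal over 5 SD above buffer well mean in both duplicates; inactive = the rest.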

Assay [1] deals with TRPC4 beta (transient receptor potential cation channel C4), mouse. Nature of the assay: activators of mouse TRPC4 channel, confirmation, cell-based, Fluo4 calcium, HEK293 TRPC4beta/mu-opioid, duplicates, 10 µM (AID 2426;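 active = fluorescence ratio normalized to control raised more than 50% in primary screen plus both repeat runs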;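 for activation: percent rise of integrated ratio over buffer wells lacking compound which define 0%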). The note with it: Fluo4 calcium fluorescence, at 10 µM; active compounds read high.
In assay [2] the test system is transient receptor potential cation channel C4 beta (TRPC4), mouse. The assay is described as follows: activators of mouse TRPC4 channel, confirmation, cell-based, second round, Fluo4, HEK293 TRPC4beta/mu-opioid, 1 µM (AID 2461;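 active = primary screen active and over 50% activation in each of two duplicate runs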;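 for activation: 0% = wells without test compound as baseline of integrated fluorescence ratio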). As to conditions: Fluo4 calcium fluorescence, at 1 µM; active compounds read high.
Assay [3] relates to TRPC4 (transient receptor potential cation channel C4 beta), mouse. The assay is described as follows: positive allosteric modulators of mouse TRPC4, confirmation, cell-based, second round, Fluo-4, HEK293 TRPC4beta/mu-opioid, 1 µM (AID 2554;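 active = primary screen hit whose fluorescence ratio, in both repeats, exceeds the weak agonist control mean by 3 SD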). The note with it: DAMGO EC20, Fluo-4 calcium flux, at 1 µM; active compounds read high. A general note: A change in cytosolic calcium serves as a functional read-out for many receptors and channels.

Assay [4] concerns TRPC4 beta (transient receptor potential cation channel C4), mouse. The assay is described as follows: positive allosteric modulators of mouse TRPC4, confirmation, cell-based, Fluo-4, HEK293 TRPC4beta/mu-opioid (AID 2555;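 active = primary screen hit whose calcium fluorescence ratio, in both repeats, exceeds the weak agonist control mean by 3 SD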). As to conditions: DAMGO EC20, Fluo-4 calcium flux, at 10 µM; active compounds read high.
Assay [5] concerns the target Short transient receptor potential channel 4 (Mus musculus) (UniProt Q9QUQ5). Nature of the assay: inhibitors of mouse TRPC4 channel, confirmation, cell-based, Fluo4, HEK293 TRPC4beta/mu-opioid (AID 2636;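 active = calcium signal cut by more than 3 SD below the full-agonist control yet still positive, in both repeats and the earlier primary screen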). The note with it: DAMGO, Fluo4 calcium flux, at 10 µM; active compounds read high.
The target is the same in assay [6]. Nature of the assay: inhibitors of mouse TRPC4 channel, confirmation, cell-based, second round, Fluo4, HEK293 TRPC4beta/mu-opioid, 1 µM (AID 2637;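 active = calcium signal ratio cut to more than 3 SD under the fully stimulated control mean yet still positive, in both repeats and the primary screen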). As to conditions: Fluo4 calcium flux, DAMGO, at 1 µM; active compounds read high.
For assay [7] the target is unchanged. Nature of the assay: TRPC4 positive allosteric modulators, dose response, cell-based, HEK293 TRPC4/mu-opioid, Fluo-4 calcium, EC20 DAMGO (AID 434941;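 active = earlier screen potentiator hit that boosts the TRPC4 ion channel at some dose, with a dose response; inactive = no potentiation, no dose response, or not a prior hit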;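 note: calcium entry triggered by an EC20 dose of DAMGO at the co-expressed mu-opioid receptor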).
Assay [8] has the same target. The assay is described as follows: mouse TRPC4 channel inhibitors, dose response, cell-based, HEK293 TRPC4/mu-opioid, Fluo-4 calcium (AID 434942;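 active = primary screen inhibitor hit that blocks the TRPC4 channel at some tested dose, yielding a dose curve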).
For assay [9], the target named is Short transient receptor potential channel 6 (Mus musculus) (UniProt Q61143). The assay is described as follows: inhibition of mouse TRPC6 channel, confirmation, selectivity assay for TRPC4 inhibitor project, cell-based, HEK293, membrane potential dye, duplicate (AID 434948;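 active = active in primary screen and both duplicates, each dropping signal beyond three positive-control SD with fluorescence still positive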). The note with it: HEK293 TRPC6, membrane potential dye fluorescence, at 10 µM, stimulated with maximal-effect acetylcholine; active compounds read high.

Assay [10] shares this target. The assay is described as follows: activation of mouse TRPC6 channel, confirmation, selectivity assay for TRPC4 activator project, cell-based, HEK293, membrane potential dye, duplicate (AID 434950;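 active = membrane potential signal rise above negative control mean plus 3 SD in both duplicates, also active in the earlier TRPC4 screen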;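 for activation: 0% = buffer only wells and 100% = acetylcholine maximal-effect wells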). The note with it: HEK293 TRPC6, membrane potential fluorescence, at 10 µM; active compounds read high.
Assay [11] has the same target. Nature of the assay: TRPC6 potentiation by TRPC4 potentiator hits, confirmation, selectivity assay for TRPC4 potentiator project, HEK293 cells, membrane potential dye, duplicate (AID 434952;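 active = compound raising the membrane signal above positive-control mean plus 3 SD in both repeats, and a primary screen hit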). The note with it: HEK293 TRPC6, membrane potential dye fluorescence, at 10 µM, maximal acetylcholine added after compound; active compounds read high.
The target of assay [12] is Short transient receptor potential channel 4 (Mus musculus) (UniProt Q9QUQ5). Nature of the assay: calcium flux activators in TRPC4/5HT1a cells, counter-screen for TRPC4 activator project, cell-based, second counter screen, HEK293 TRPC4/5HT1a, Fluo-4 (AID 434977;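 active = calcium signal rise above buffer-control mean plus 5 SD in both duplicates, and also a hit in the primary screen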;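 for activation: plate controls were assay buffer for no effect and maximal serotonin response for full effect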). As to conditions: Fluo-4 calcium flux, at 10 µM; active compounds read high.
Assay [13] is described as follows: calcium flux inhibitors in TRPC4/5HT1a cells, confirmation, counter-screen for TRPC4 inhibitor project, cell-based, second counter screen, HEK293 TRPC4/5HT1a, Fluo-4 (AID 434978;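 active = primary screen active whose calcium signal fell more than 3 SD beyond the full-serotonin control mean in both duplicate plates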;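 note: serotonin given first at submaximal then at maximal dose after compound preincubation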). The note with it: Fluo-4 calcium flux, at 10 µM, serotonin added to trigger calcium flux; active compounds read high.
In assay [14] the test system is TRPC4 (mouse), co-expressed with 5HT1a in HEK293. Nature of the assay: calcium flux potentiators in TRPC4/5HT1a cells, confirmation, counter-screen for TRPC4 potentiator project, cell-based, second counter screen, HEK293 TRPC4/5HT1a, Fluo-4 (AID 434979;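 active = signal rise over 3 SD above mean of control wells given weak agonist, in both repeats and first screen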). As to conditions: Fluo-4 calcium flux, at 10 µM, serotonin added at its EC20 dose; active compounds read high.
Assay [15] can be described thus: calcium flux activation in mu-opioid HEK293 cells, confirmation, counter-screen for TRPC4 activator project, cell-based, HEK293 mu-opioid receptor line (AID 449723).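 Note: counter screen cells carry the mu-opioid receptor alone and lack TRPC4.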 The note with it: Fluo-4 calcium fluorescence, at 10 µM; active compounds read high.
Assay [16] can be described thus: calcium flux enhancement in mu-opioid HEK293 cells, confirmation, counter-screen for TRPC4 allosteric potentiator project, cell-based, HEK293 mu-opioid receptor line (AID 449724;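 active = calcium signal rise more than 3 SD above the low-dose agonist control mean, in both duplicate plates and the primary screen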;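 note: HEK293 cells carrying mu-opioid receptor only with no TRPC4 channel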). The note with it: Fluo-4 calcium flux, at 10 µM, compound added before EC20 DAMGO stimulus; active compounds read high.

Sequence of Short transient receptor potential channel 4 (Mus musculus) (Q9QUQ5 whole entry, looked up): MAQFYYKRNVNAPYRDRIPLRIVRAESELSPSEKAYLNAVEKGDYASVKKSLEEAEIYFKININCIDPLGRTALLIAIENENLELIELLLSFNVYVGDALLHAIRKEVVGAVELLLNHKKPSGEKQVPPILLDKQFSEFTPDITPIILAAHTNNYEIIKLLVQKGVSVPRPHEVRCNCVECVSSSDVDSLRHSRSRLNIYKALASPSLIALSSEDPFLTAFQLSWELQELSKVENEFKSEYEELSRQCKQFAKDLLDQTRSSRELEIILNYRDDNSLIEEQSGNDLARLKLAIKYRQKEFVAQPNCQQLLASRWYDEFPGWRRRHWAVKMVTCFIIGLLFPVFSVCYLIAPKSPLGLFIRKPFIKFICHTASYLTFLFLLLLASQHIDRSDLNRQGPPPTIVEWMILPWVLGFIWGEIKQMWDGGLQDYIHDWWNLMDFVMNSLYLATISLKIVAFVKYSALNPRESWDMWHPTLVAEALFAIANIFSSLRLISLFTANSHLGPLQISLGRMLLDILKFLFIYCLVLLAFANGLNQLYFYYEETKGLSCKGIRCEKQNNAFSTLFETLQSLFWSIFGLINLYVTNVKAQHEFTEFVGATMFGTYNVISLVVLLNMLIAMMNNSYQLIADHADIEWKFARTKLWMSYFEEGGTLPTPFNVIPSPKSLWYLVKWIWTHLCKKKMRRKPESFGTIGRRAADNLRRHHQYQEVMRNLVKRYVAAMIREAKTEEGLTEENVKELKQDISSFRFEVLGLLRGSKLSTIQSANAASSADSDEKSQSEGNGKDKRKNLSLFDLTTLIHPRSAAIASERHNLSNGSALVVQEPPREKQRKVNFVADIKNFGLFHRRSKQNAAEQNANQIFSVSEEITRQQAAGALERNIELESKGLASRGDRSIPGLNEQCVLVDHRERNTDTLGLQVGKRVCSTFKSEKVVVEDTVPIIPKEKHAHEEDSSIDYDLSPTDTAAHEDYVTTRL
Sequence of Short transient receptor potential channel 6 (Mus musculus) (Q61143 whole entry, looked up): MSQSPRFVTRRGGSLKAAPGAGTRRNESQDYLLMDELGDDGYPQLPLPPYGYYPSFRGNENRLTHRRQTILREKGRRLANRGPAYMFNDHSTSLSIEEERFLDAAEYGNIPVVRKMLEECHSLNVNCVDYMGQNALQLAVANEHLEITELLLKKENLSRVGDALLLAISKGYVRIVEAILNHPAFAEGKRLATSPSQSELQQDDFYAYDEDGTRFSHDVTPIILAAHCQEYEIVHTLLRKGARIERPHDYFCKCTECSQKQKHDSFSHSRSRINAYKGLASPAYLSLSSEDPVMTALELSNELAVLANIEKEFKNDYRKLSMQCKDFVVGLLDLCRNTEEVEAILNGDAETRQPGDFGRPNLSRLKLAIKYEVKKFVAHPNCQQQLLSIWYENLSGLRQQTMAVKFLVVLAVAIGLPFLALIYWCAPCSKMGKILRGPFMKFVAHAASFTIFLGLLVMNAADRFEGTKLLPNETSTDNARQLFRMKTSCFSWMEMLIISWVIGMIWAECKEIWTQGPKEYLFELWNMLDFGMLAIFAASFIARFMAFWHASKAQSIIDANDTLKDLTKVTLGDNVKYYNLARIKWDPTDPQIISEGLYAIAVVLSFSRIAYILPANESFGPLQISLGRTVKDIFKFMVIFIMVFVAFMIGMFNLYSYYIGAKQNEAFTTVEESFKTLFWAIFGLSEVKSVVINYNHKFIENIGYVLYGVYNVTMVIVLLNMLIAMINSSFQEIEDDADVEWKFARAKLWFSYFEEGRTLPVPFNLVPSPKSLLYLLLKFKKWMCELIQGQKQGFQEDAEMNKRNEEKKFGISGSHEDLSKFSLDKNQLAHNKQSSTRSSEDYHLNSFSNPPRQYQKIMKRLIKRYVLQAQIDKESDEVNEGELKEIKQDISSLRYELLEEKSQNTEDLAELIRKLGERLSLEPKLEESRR

With `CC[C@@H](C)[C@H](CNC)NC[C@@H](Cc1cccc2ccccc12)NCCc1cccc(C(F)(F)F)c1`, the activation in assay [1] is 127% (active); in [10] it was 29% (active); in assay [12], 111% (active); in assay [15], 25.7% (active). Moreover, the outcome in assay [2], in assay [3], in assay [4], in [5], in assay [6] and in assay [7] was inactive. The outcome in assay [8], in [9], in assay [11], in assay [13], in [14] and in assay [16] was inactive.
On to `CCOc1ccccc1C1CC(c2ccc(Cl)cc2)Nc2nc(N)nn21` (centres undefined), for which the activation in assay [1] was 243% (active); in assay [12] it was 6.24% (active). For the same compound, the result in assay [2], in assay [3], in assay [4], in [5], in [6] and in assay [7] was inactive. The result in assay [8], in [9], in assay [10], in assay [11], in [13] and in [14] was inactive. Further, the outcome in assay [15] and in [16] was inactive.
As for `Cc1csc2c(N3CCN(C(=O)Nc4ccc(Cl)c(Cl)c4)CC3)ncnc12`, the values for the activation in [1] and in assay [12] were 115% (active) and 40.3% (active), respectively. For the same compound, the result in assay [2], in assay [3], in assay [4], in [5], in [6] and in [7] was inactive. Besides, the outcome in [8], in [9], in assay [10], in assay [11], in assay [13] and in assay [14] was inactive. Moreover, the result in assay [15] and in assay [16] was inactive.
On to `O=c1c(Cc2ccccc2)c(O)ccn1CCc1cnc[nH]1`, for which the values for the activation in assay [1] and in assay [12] were 134% (active) and 39.3% (active), respectively. The outcome in assay [2], in assay [3], in [4], in assay [5], in assay [6] and in assay [7] was inactive. Moreover, the outcome in assay [8], in [9], in [10], in assay [11], in [13] and in assay [14] was inactive. For the same compound, the outcome in assay [15] and in assay [16] was inactive.
Regarding `CCCCN(CC)CCCNC(=O)c1csc2c1CCCCC2`, the activation in [1] was 211% (active); in assay [10], 66.5% (active); in assay [12], 78.6% (active). Further, the result in assay [2], in assay [3], in assay [4], in [5], in [6] and in [7] was inactive. Also, the result in assay [8], in assay [9], in [11], in assay [13], in assay [14] and in assay [15] was inactive. Moreover, the outcome in assay [16] was inactive.
As to `CCOc1ncccc1C(=O)NCC(c1ccccc1)N(C)C` (centres undefined), the results for the activation in assay [1] and in assay [10] were 155% (active) and 61% (active), respectively. The outcome in assay [2], in [3], in assay [4], in assay [5], in [6] and in [7] was inactive. The result in assay [8], in [9], in [11], in [12], in assay [13] and in [14] was inactive. Besides, the result in [15] and in assay [16] was inactive.
As to `COc1ccc(C(CNC(=O)C2CCN(S(=O)(=O)c3ccc(F)cc3)CC2)N(C)C)cc1` (centres undefined), the activation in assay [1] was 149% (active). Moreover, the outcome in assay [2], in [3], in [4], in assay [5], in [6] and in [7] was inactive. The result in assay [8], in [9], in assay [10], in assay [11], in [12] and in assay [13] was inactive. The result in assay [14], in assay [15] and in assay [16] was inactive.
Consider `Fc1ccc(NC(=S)NCCc2ccccn2)cc1`, for which the activation in [1] is 199% (active); in assay [2] it was 60% (active); in assay [12] it was 88% (active). Further, the result in assay [3], in [4], in assay [5], in [6], in [7] and in [8] was inactive. The compound was classed as inactive in [9], in [10], in [11], in assay [13], in assay [14] and in assay [15]. The result in assay [16] was inactive.
Take `Cc1ccc(-n2cc(CNC(C)c3cnn(C)c3C)c(-c3ccc(F)cc3)n2)cc1` (centres undefined): the values for the activation in assay [1], in [2] and in assay [10] were 195% (active), 86% (active) and 30.5% (active), respectively. In addition, the outcome in assay [3], in assay [4], in assay [5], in [6], in assay [7] and in [8] was inactive. The call in assay [9], in assay [11], in assay [12], in assay [13], in assay [14] and in [15] was inactive. Further, the result in assay [16] was inactive.
Take `S=C(NCCc1cnc[nH]1)NC1CCCC1`: the values for the activation in assay [1], in [2] and in [12] were 220% (active), 135% (active) and 79.6% (active), respectively. For the same compound, the outcome in [3], in assay [4], in [5], in assay [6], in assay [7] and in assay [8] was inactive. Further, the compound was called inactive in assay [9], in assay [10], in [11], in assay [13], in assay [14] and in [15]. Further, the outcome in assay [16] was inactive.
Turning to `COc1ccc(C(=O)NNC(=S)NC(=O)c2cccs2)cc1`, the outcome in [1], in assay [2], in [3], in [4], in [5] and in assay [6] was inactive. The outcome in assay [7], in [8], in [9], in [11], in [13] and in assay [14] was inactive. Also, the result in [15] and in [16] was inactive. Besides, the activation in [10] is 41.5% (active); in assay [12], 42.7% (active).
For the compound `CCCc1c(O)nc(SCCN(CC)CC)[nH]c1=O`, the activation was 179% (active) in [1], 82% (active) in assay [2] and 51.5% (active) in assay [12]. Also, the outcome in [3], in assay [4], in assay [5], in [6], in assay [7] and in assay [8] was inactive. Besides, the result in assay [9], in [10], in assay [11], in [13], in assay [14] and in assay [15] was inactive. Besides, in [16], the result was inactive.
As for `O=C1S/C(=C\c2ccc(N3CCOCC3)o2)C(=O)N1Cc1c(F)cccc1Cl`, the result in assay [1], in assay [2], in [3], in assay [4], in [5] and in [6] was inactive. Besides, the outcome in assay [7], in [8], in assay [9], in assay [12], in [13] and in assay [14] was inactive. Further, the result in assay [15] and in [16] was inactive. The activation in assay [10] is 280% (active). In [11], the potentiation, percent of control is 191% (active).
On to `CCOC(=O)C1(CCOC)CCN(Cc2ccccc2-c2ccco2)CC1`, for which the activation in assay [1] is 60% (active); in [10], 68.5% (active). In addition, the outcome in [2], in [3], in [4], in [5], in assay [6] and in assay [7] was inactive. In addition, the result in assay [8], in assay [9], in assay [11], in assay [12], in assay [13] and in [14] was inactive. The result in assay [15] and in assay [16] was inactive.
